This is a sample that favours compounds with a hit; in the whole collection about 2.2% have one here.
TWEAK-Fn14 inh – inhibitors of TWEAK-Fn14 interaction signaling; TWEAK-stimulated Fn14 reporter cells, luciferase luminescence, 8 h; inhibition, % at 10 µM; actives 2% (n = 360,000); AID 1159606; in the data active means inhibition above about 50%
LGR2 inh – blocks bursicon-induced cAMP signaling via Drosophila LGR2. AID 720647. actives 0.35% (n = 380,000). HEK293 LGR2, CRE-luciferase, bursicon-stimulated, 4 h. inhibition, % at 9.99 µM;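 active means drop in luminescence signal, shown as inhibition above about 50% in the replicate tests, limit read from the data, passing the limit was not always enough; inconclusive means probably only some replicates passing the limit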;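 further: agonist challenge used bursicon conditioned medium at about half maximal strength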
HSP90 inh – blocks HSP90-mediated luciferase refolding in reticulocyte lysate | Rabbit reticulocyte lysate, luciferase refolding luminescence, 3 h | actives 0.91% (n = 290,000) | inhibition, % at 5.6 µM;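 active means inhibition above the screen-wide mean plus 3 SD, computed separately per campaign, cut at about 16% in these data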;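 further: inhibitors lower the luminescence because luciferase stays unfolded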
TROY signal inh – inhibitors of TROY-dependent NF-kB signaling. AID 1347056. actives 0.98% (n = 360,000). Q293 LMP1-TROYcd NF-kB luciferase reporter, 4 h. inhibition, % at 10 µM;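 active means compounds whose plate-normalised and pattern-corrected inhibition of the luciferase reporter signal at the single screening dose is 50% or more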
Of the large screens only hits and unclear results are named; the others gave an inactive call.

Cc1nn(-c2ccccc2)c(C)c1/C=N/NC(=O)c1cc(-c2ccc(Cl)s2)[nH]n1	TWEAK-Fn14 inh 58.8 (no result: LGR2 inh)
O=C(C[C@H]1CC[C@@H]2[C@H](COC[C@H](O)CN2C(=O)c2ccccn2)O1)N1CCN(c2ccccc2)CC1	none (no result: TWEAK-Fn14 inh, HSP90 inh, TROY signal inh)
Cc1c(C(=O)Nc2nonc2-c2ccc(F)cc2)oc2ccc(F)cc12	TWEAK-Fn14 inh 78.5
Oc1cccc(/C=C/c2ccc3cccc(O)c3n2)c1	none
Cn1c(N=NC(=O)c2ccccc2)c(O)c2ccccc21	TWEAK-Fn14 inh 68.7, LGR2 inh inconclusive
O=C(CO/N=C/c1ccccc1)N1c2ccccc2Oc2ccccc21	HSP90 inh 16 (no result: LGR2 inh)
O=C(NC1(Cc2ccccc2)CCN(Cc2ccc(-c3ccccc3)cc2)C1=O)c1ccccc1 (stereo not drawn)	TWEAK-Fn14 inh 59, LGR2 inh 56, TROY signal inh 62 (no result: HSP90 inh)
O=S(=O)(Nc1nc2ccccc2nc1N1CCc2ccccc2C1)c1ccc(Cl)cc1	TWEAK-Fn14 inh 72
O=C(C[C@H]1CC[C@@H]2[C@H](COC[C@H](O)CN2C(=O)Nc2ccc(Cl)c(Cl)c2)O1)NC1CCC1	none (no result: TWEAK-Fn14 inh, HSP90 inh, TROY signal inh)
COc1cc(/C=C2/CCC/C(=C\c3cc(O)c(OC)c(Cl)c3)C2=O)cc(Cl)c1O	TROY signal inh 58 (no result: LGR2 inh)
CSc1nnc([C@@H]2CCCN2C(=O)OC(C)(C)C)o1	none
COc1cc(/C=N/Nc2snc(SC)c2C#N)cc(OC)c1OC	TWEAK-Fn14 inh 92 (no result: LGR2 inh, TROY signal inh)
Cc1cc(NC(=O)CSc2cn(CCNC(=O)c3ccc(Cl)cc3)c3ccccc23)no1	TWEAK-Fn14 inh 67, TROY signal inh 71
CCC(=O)Nc1cccc(C(=O)/C=C/c2ccc(F)cc2)c1	TWEAK-Fn14 inh 72
CCN(CC)S(=O)(=O)c1ccc2oc(C(=O)NC3CC3)c(C)c2c1	none
Cc1noc(C)c1NC(=O)N(C)C[C@H]1Oc2ccc(NS(=O)(=O)c3cccs3)cc2C(=O)N([C@@H](C)CO)C[C@H]1C	none (no result: TWEAK-Fn14 inh, HSP90 inh, TROY signal inh)
O=C(C[C@H]1CC[C@H](NC(=O)C2CCOCC2)[C@H](CO)O1)NCc1ccncc1	none (no result: TWEAK-Fn14 inh, HSP90 inh, TROY signal inh)
CCCC(C(=O)NCCC(C)C)N(Cc1ccc(F)cc1)C(=O)c1snc(C(N)=O)c1N (stereo not drawn)	none
CC(CNC(=S)Nc1cc(F)cc(F)c1)CSc1ccc(Cl)cc1 (stereo not drawn)	TROY signal inh 60.8
C[C@H]1CN([C@@H](C)CO)C(=O)c2cc(NS(C)(=O)=O)ccc2O[C@H]1CN(C)CC1CCCCC1	none (no result: TWEAK-Fn14 inh, HSP90 inh, TROY signal inh)
Cc1ccc(/C=C/C(=O)N2CCN(S(=O)(=O)c3cccs3)CC2)o1	TWEAK-Fn14 inh 86
COc1ccccc1CCn1cnc(-c2ccccc2)c1CC(C)C	LGR2 inh 52 (no result: TWEAK-Fn14 inh, HSP90 inh, TROY signal inh)
COc1ccc(CCNC(=O)COC(=O)C23CC4CC(CC(C4)C2)C3)cc1	none
CN1CCN(C(=O)c2ccc(COc3ccc(C(C)(C)C)cc3)o2)CC1	none (no result: LGR2 inh, TROY signal inh)
CCCN1[C@@H]2c3ccc(C4=CCCCC4)c(=O)n3C[C@H]1[C@H](CO)[C@H]2C(=O)N1CCOCC1	none (no result: TWEAK-Fn14 inh, HSP90 inh, TROY signal inh)
O=C1CC(c2ccc(O)c(O)c2)Oc2c1ccc(O)c2O (stereo not drawn)	TWEAK-Fn14 inh 62 (no result: HSP90 inh)
O=[N+]([O-])c1ccc2c(c1)nc1n2CCN(CC2CCCO2)C1 (stereo not drawn)	none
Cc1cccc(N2CCCn3c2nc2c3c(=O)n(CCN3CCOCC3)c(=O)n2C)c1	TWEAK-Fn14 inh 108 (no result: LGR2 inh)
CC(C)CN(C(=O)COC(=O)C12CC3CC(CC(C3)C1)C2)c1c(N)n(Cc2ccccc2)c(=O)[nH]c1=O	TWEAK-Fn14 inh 54.7, LGR2 inh inconclusive (no result: HSP90 inh)
CC(=O)N1[C@@H](CO)[C@@H]2c3ccccc3N(S(=O)(=O)c3ccc(F)cc3)C[C@@H]21	none (no result: TWEAK-Fn14 inh, HSP90 inh, TROY signal inh)
O=C(C1COc2ccccc2O1)N1CCN(Cc2ccc(Br)cc2F)CC1 (stereo not drawn)	TWEAK-Fn14 inh 64
O=C(Cc1ccccn1)N1CC2(C1)[C@H](c1ccccc1)[C@@H](CO)N2C(=O)c1ccncc1	none (no result: TWEAK-Fn14 inh, HSP90 inh, TROY signal inh)
Cn1cnc(S(=O)(=O)N2CC[C@@H]3[C@H]2c2cc(-c4cccc(F)c4)ccc2N[C@@H]3CO)c1	none (no result: TWEAK-Fn14 inh, HSP90 inh, TROY signal inh)
C=C(C)C(O)CC/C(C)=C/Cc1c(O)ccc(C(=O)/C=C/c2ccc(O)cc2)c1O (stereo not drawn)	TROY signal inh 65 (no result: HSP90 inh)
COc1ccc(CCNc2ncnc3sc(C)cc23)cc1OC	TWEAK-Fn14 inh 76
C[C@@H]1CN([C@H](C)CO)C(=O)Cc2cc(NC(=O)C3CCCCC3)ccc2O[C@@H]1CN(C)S(=O)(=O)c1ccccc1	none (no result: TWEAK-Fn14 inh, HSP90 inh, TROY signal inh)
CCc1ccccc1-n1c(SCC(=O)Nc2ccc3c(c2)OCCO3)nc2[nH]ncc2c1=O	TWEAK-Fn14 inh 88, TROY signal inh 80
COc1ccc(C(=O)NCCn2cc(SCC(=O)Nc3cc(C)on3)c3ccccc32)cc1OC	none (no result: LGR2 inh)
CC(C)c1ccc(C2c3[nH]c4ccccc4c3C[C@H]3C(=O)N(c4ccccc4C(=O)N4CCC[C@H]4C(=O)O)C(=O)N23)cc1 (stereo partly drawn)	TROY signal inh 67
CN1c2ccc(-c3cccc(C#N)c3)cc2[C@@H]2[C@@H](CCN2S(=O)(=O)c2ccccc2)[C@@H]1CO	none (no result: TWEAK-Fn14 inh, HSP90 inh, TROY signal inh)
CCOc1ccc(N2CC(C(=O)Nc3ccc4c(c3)OCO4)CC2=O)cc1 (stereo not drawn)	none
Cc1cc(C(=O)COc2cccnc2[N+](=O)[O-])c(C)n1-c1ccccc1	TWEAK-Fn14 inh 90.4
CC(C)CCCCCCCCCCCCC(=O)NCC(=O)NC1C(O)C(O)C(Nc2ncnc3nc[nH]c23)OC1C(O)CO (stereo not drawn)	TWEAK-Fn14 inh 97, TROY signal inh 72 (no result: LGR2 inh, HSP90 inh)
COc1ccc(-c2cc(-c3ccccc3)no2)cc1	TWEAK-Fn14 inh 69, LGR2 inh 78 (no result: HSP90 inh)
COC(=O)C[C@@H]1CC[C@H]2[C@@H](COc3ccc(NS(=O)(=O)c4ccccc4Cl)cc3C(=O)N2C)O1	none (no result: TWEAK-Fn14 inh, HSP90 inh, TROY signal inh)
C[C@H](CO)N1C[C@H](C)[C@@H](CN(C)C(=O)CCN(C)C)OCc2ccccc2-c2c(n(C)c3ccccc23)C1=O	none (no result: TWEAK-Fn14 inh, HSP90 inh, TROY signal inh)
CN1C(=O)[C@H](Cc2ccc([N+](=O)[O-])cc2)NC1=S	TWEAK-Fn14 inh 50.7
CC(C)Oc1ccc(C(=O)Nc2ccc(Cl)c(S(=O)(=O)Nc3ccc(Cl)cc3)c2)cc1	TWEAK-Fn14 inh 90, TROY signal inh 55
Cc1ccc(NC(=O)c2cc3ccccc3oc2=O)cc1S(=O)(=O)N(C)C	TWEAK-Fn14 inh 102.0, HSP90 inh 38.4, TROY signal inh 90.3 (no result: LGR2 inh)
CC(=O)N[C@H]1C=C[C@@H](CC(=O)NCc2ccc(Cl)cc2)O[C@H]1CO	none (no result: TWEAK-Fn14 inh, HSP90 inh, TROY signal inh)
Cc1ccc(S(=O)(=O)N(C)C[C@@H]2OCCCC[C@H](C)Oc3ccc(NS(=O)(=O)c4cccs4)cc3C(=O)N([C@@H](C)CO)C[C@H]2C)cc1	none (no result: TWEAK-Fn14 inh, HSP90 inh, TROY signal inh)
CCc1ccccc1NC(=O)CCS(=O)(=O)c1ccc(Br)cc1	TWEAK-Fn14 inh 70
COc1cc(NC(=O)COc2ccc(Cl)cc2)ccc1-c1cc2ccccc2oc1=O	TWEAK-Fn14 inh 59.2
Cc1ccc(C(=O)N2c3ccccc3N(Cc3ccccc3)C(=O)C2(C)C)cc1	TWEAK-Fn14 inh 53
COc1ccc(-c2nc3ccccc3c(C(=O)Nc3ccc(S(=O)(=O)Nc4cc(C)on4)cc3)c2C)cc1	TWEAK-Fn14 inh 51 (no result: LGR2 inh)
COc1ccc(C(=O)/C=C/c2ccc(O)cc2)c(O)c1C/C=C(\C)CCC=C(C)C	none (no result: LGR2 inh, HSP90 inh)
C[C@@H]1CN([C@@H](C)CO)S(=O)(=O)c2ccc(-c3ccncc3)cc2O[C@H]1CN(C)Cc1cccnc1	none (no result: TWEAK-Fn14 inh, HSP90 inh, TROY signal inh)
Cc1ccc(C(=O)N/N=C(/CC(=O)c2cccs2)C(F)(F)F)cc1	TROY signal inh 53
O=c1cc(-c2ccccc2)nc2c(-c3ccccc3)c(C(F)(F)F)[nH]n12	TROY signal inh 56.3
CCc1ccc(/C=C2\SC(=S)N(CCCC(=O)Nc3ccccc3C(=O)O)C2=O)cc1	TROY signal inh 75
C[C@H]1CN([C@@H](C)CO)C(=O)c2cc(NS(=O)(=O)c3cn(C)cn3)ccc2O[C@@H]1CN(C)CC1CC1	none (no result: TWEAK-Fn14 inh, HSP90 inh, TROY signal inh)
O=C(N[C@H]1C=C[C@@H](CC(=O)N2CCc3ccccc3C2)O[C@H]1CO)C1CCOCC1	none (no result: TWEAK-Fn14 inh, HSP90 inh, TROY signal inh)
CC(=O)c1ccc(N2CCN(Cc3cc(=O)n4c(-c5ccccc5)csc4n3)CC2)cc1	none (no result: HSP90 inh)

Bioassay records as filed in PubChem BioAssay.
